Screens (PubChem)
A selection: hits, their analogues and other compounds. The true share with any hit is near 12%.
INS promoter inh = TRM-6 insulin promoter activity inhibition. TRM-6 cells (human fetal islet line), insulin promoter-eGFP reporter, imaging; reporter expression induced with tamoxifen. inhibition, % at 2 µM. actives 0.9% (n = 130,000);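 active means inhibition above the mean plus 3 SD, with well images judged a real hit on visual review, cut at about 60% in these data, passing the limit was not always enough; inconclusive means inhibition over the cutoff but images rejected on review; inactive means inhibition not above the cutoff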
Lmaj promast = inhibitors of Leishmania major promastigote growth | Leishmania major promastigotes, resazurin fluorescence viability | inhibition, % at 10 µM | actives 9% (n = 200,000); in the data active means inhibition above about 50%;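 further: promastigotes grown with compound for 44 hours at 28 °C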
ROMK primary = human ROMK K+ channel modulation, primary screen; P48048; Tet-inducible ROMK, thallium flux fluorescence; actives lie on both sides; B-score at 10 µM; actives 2% (n = 130,000); AID 1918;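 active means signal ratio slope over the read window, or its plate-corrected B-score, at least 3 SD from the plate mean, either direction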;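 further: B-score of the F/F0 ratio slope over 7 to 12 s after thallium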
Insulin prom up = MIN6 insulin promoter up-regulation | AID 1625 | MIN6 insulin promoter-GFP reporter, high-content imaging; hits give high values | z-score at 5 µM | actives 0.3% (n = 190,000);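 active means z-score above 3 at 5 µM with at least 500 cells counted in the well; inconclusive means wells under 500 cells, flagged as cytotoxic or low count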
Cl transport mod = modulators of human KCC2 chloride dependent transport | Q9H2X9 | KCC2 cells, thallium flux FluoZin-2 fluorescence | B-score of Tl+ flux slope (higher = more flux/activation; lower = inhibition) at 10 µM | actives 2.2% (n = 190,000) | AID 1456;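 active means thallium flux slope and its plate-corrected score both differing from the plate sample mean at a set confidence after two filtering rounds, in either direction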;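 further: slope of fluorescence scaled to starting intensity during 10 to 20 s after thallium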
Target sequence (Q9H2X9 whole entry, looked up): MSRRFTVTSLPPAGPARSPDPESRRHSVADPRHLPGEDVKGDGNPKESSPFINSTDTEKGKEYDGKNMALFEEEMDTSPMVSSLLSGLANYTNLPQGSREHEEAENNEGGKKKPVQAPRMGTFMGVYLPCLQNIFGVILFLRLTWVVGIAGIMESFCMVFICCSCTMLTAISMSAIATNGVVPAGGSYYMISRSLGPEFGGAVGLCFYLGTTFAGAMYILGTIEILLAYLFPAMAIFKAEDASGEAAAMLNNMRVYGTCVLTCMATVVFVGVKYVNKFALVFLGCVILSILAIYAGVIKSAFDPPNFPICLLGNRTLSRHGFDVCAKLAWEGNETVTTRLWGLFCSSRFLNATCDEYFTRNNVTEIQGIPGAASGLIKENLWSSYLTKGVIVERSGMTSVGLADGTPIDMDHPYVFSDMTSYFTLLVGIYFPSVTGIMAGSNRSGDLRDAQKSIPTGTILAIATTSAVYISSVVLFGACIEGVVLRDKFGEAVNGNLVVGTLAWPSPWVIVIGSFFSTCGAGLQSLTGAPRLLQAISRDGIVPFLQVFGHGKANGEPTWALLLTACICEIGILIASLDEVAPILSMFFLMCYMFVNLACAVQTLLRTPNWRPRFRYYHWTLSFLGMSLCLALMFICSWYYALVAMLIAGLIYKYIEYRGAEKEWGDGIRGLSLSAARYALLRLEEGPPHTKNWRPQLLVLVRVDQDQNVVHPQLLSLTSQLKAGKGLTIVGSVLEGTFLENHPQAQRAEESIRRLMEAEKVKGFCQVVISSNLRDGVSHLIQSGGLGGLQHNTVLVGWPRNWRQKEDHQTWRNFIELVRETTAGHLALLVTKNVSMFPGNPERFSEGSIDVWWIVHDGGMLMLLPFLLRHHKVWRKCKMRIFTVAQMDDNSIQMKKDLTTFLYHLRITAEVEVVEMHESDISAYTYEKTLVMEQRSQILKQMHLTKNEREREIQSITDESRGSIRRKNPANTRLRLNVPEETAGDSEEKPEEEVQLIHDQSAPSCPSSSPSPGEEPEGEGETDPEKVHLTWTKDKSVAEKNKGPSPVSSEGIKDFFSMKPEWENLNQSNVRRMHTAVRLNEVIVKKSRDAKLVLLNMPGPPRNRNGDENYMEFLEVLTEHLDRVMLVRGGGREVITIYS
WT yeast gro inh = growth inhibition of WT yeast, mitochondrial fusion screen; actives 2.1% (n = 190,000); inhibition, % at 10 µM; mitochondrial fusion phenotypic screen, WT strain; AID 1362; in the data active means inhibition above about 58%; tested in S. cerevisiae
KCC2 secondary = confirmation of human KCC2 transport modulators; actives 15% (n = 3,700); normalised thallium flux (F/F0 slope) at 10 µM; shares compounds with Cl transport mod; HEK293-KCC2, thallium flux, FluoZin2 fluorescence; hits give high values;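 active means thallium flux slope above the same plate's solvent-only control mean plus 3 SD; inconclusive means the two replicate wells disagree; inactive means no significant difference from solvent-only control wells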
KCC2 bumet counter = bumetanide-insensitive thallium flux in KCC2 cells with ouabain, counter-screen; shares compounds with Cl transport mod; HEK293-KCC2 + bumetanide/ouabain, thallium flux FluoZin2; hits give high values; normalized thallium flux at 10 µM; actives 49% (n = 3,700); AID 1714;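 active means thallium entry rate above the same plate's blocked-transporter control wells by more than 3 SD; inconclusive means the two repeat wells disagree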;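 further: raw slope of fluorescence over initial fluorescence between 10 and 20 s after thallium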
KCC2 secondary2 = KCC2 (human) modulation, second secondary assay; shares compounds with Cl transport mod; HEK293-KCC2, thallium flux FluoZin2 fluorescence; actives lie on both sides; F/F0 rise rate, 10–20 s post-thallium; normalized thallium flux at 10 µM; actives 23% (n = 3,700); AID 1715;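 active means thallium flux slope more than 3 SD above or below the plate's solvent-only control mean, mostly below; inconclusive means the two repeat wells disagreed; inactive means no significant shift from solvent-only controls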
HEK counter1 = parental HEK flux effect, counter-screen | actives 46% (n = 3,700) | thallium flux rate (normalised fluorescence) at 10 µM | shares compounds with Cl transport mod | HEK293 parental cells, thallium flux FluoZin2, ouabain; baseline-ratio fluorescence slope, 10–20 s after thallium;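 active means thallium flux rate significantly above the same plate's solvent-only control wells, beyond their mean plus 3 SD; inconclusive means the two replicate wells gave conflicting results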
KCC2 ouabain = KCC2 (human) modulation, ouabain retest; actives 48% (n = 3,700); raw Tl+ flux slope (below DMSO = inhibition, above = activation) at 10 µM; shares compounds with Cl transport mod; AID 1717; HEK293-KCC2, thallium flux FluoZin2 fluorescence; bidirectional: low = inhibitor, high = activator;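 active means thallium flux slope beyond 3 SD from same-plate DMSO control mean in most replicates, usually higher, sometimes lower; inconclusive means repeat tests gave conflicting results; inactive means no significant difference from controls in most replicates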;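 further: slope of initial-normalized fluorescence between seconds 10 and 20 after thallium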
HEK counter2 = counter-screen for KCC2 modulators: effect in parental HEK293 cells; shares compounds with Cl transport mod; thallium flux FluoZin-2 fluorescence slope; thallium flux slope at 10 µM; actives 33% (n = 3,700); AID 1718;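 active means thallium flux slope above the same plate's solvent-control mean plus 3 SD in both duplicate wells; inconclusive means duplicate wells that disagreed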;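 further: run without ouabain in cells lacking the KCC2 cotransporter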
Numbers stand for hits; i = inactive; ? = inconclusive; nt = no result shown.

SMILES	INS promoter inh	Lmaj promast	ROMK primary	Insulin prom up	Cl transport mod	WT yeast gro inh	KCC2 secondary	KCC2 bumet counter	KCC2 secondary2	HEK counter1	KCC2 ouabain	HEK counter2
O=C(CSc1nncn1-c1ccccc1)Nc1cc(Cl)cc(Cl)c1	i	i	i	i	i	i	nt	nt	nt	nt	nt	nt
CN(Cc1cnn(C)c1)Cc1nc(Cc2ccccc2Cl)no1	nt	i	i	nt	i	i	nt	nt	nt	nt	nt	nt
CCOc1ccc(NC(=S)NC(=O)c2c(Cl)cnn2CC)c([N+](=O)[O-])c1	nt	i	i	i	19	i	0.018	0.056	i	0.029	0.044	0.014
CC(C)C(c1nnnn1Cc1ccco1)N1CCN(c2nc3ccccc3s2)CC1 (stereo not given)	nt	i	nt	i	i	i	nt	nt	nt	nt	nt	nt
NC(=O)c1ccc2c(c1)S(=O)(=O)c1ccccc1C2=O	nt	nt	nt	i	i	nt	nt	nt	nt	nt	nt	nt
CCC(C)(C)NC(=O)/C=C/c1ccccc1[N+](=O)[O-]	nt	i	i	i	i	i	nt	nt	nt	nt	nt	nt
NC(=S)Nc1ncc(C(F)(F)F)cc1Cl	nt	i	i	i	16	i	i	0.059	0.047	0.036	0.047	0.039
Cc1ccccc1N=Cc1c(O)n(-c2nccs2)c(=O)c2ccccc12	i	i	i	i	i	i	nt	nt	nt	nt	nt	nt
O=C(Nc1cccnc1)c1ccc(COc2ccccc2Br)o1	nt	i	nt	i	-5	i	i	i	0.022	i	?	i
Oc1c(N=NC(=S)Nc2ccccc2F)c2ccccc2n1Cc1ccccc1F	nt	96	i	i	11	i	i	0.034	i	0.012	0.025	?
CCN(CC)CCOc1ccc2nc(N(C)C)sc2c1	i	i	nt	i	i	i	nt	nt	nt	nt	nt	nt
CC(C)(C)C1CCc2sc(C(=O)NNC(=O)CCl)cc2C1 (stereo not given)	nt	i	i	i	3.3	i	i	0.017	i	0.017	?	0.014
CC(/C=C/c1ccccc1F)=N\NC(=O)c1ccc(Cl)cc1	nt	i	i	i	6.21	i	0.0238	0.0201	?	0.0152	0.0217	0.0195
COc1ccc(-c2coc3cc(O)cc(O)c3c2=O)cc1	i	i	nt	nt	i	i	?	i	i	i	0.016	?
COc1ccc(CNc2nc(SCC(=O)NCc3ccco3)nc3ccccc23)cc1	i	i	nt	nt	i	i	nt	nt	nt	nt	nt	nt
Cc1nc2sc(C(=O)OCC(=O)N3c4ccccc4CC3C)c(C)c2c(=O)[nH]1 (stereo not given)	nt	i	i	i	i	i	nt	nt	nt	nt	nt	nt
COc1cccc(C(=O)/C=C/c2ccc(N3CCCCC3)c([N+](=O)[O-])c2)c1	nt	i	i	nt	i	i	nt	nt	nt	nt	nt	nt
Cc1cc2c(C)nc(Cc3ccccc3)nc2o1	i	i	i	nt	i	i	nt	nt	nt	nt	nt	nt
O=c1c2sc3ccccc3c2[nH]c(=S)n1CCN1CCOCC1	i	i	i	nt	8.63	i	i	0.0165	i	0.0191	0.0245	0.0195
CCCCCCCCCCNC(=O)C(=O)Nc1ccccn1	i	i	i	nt	nt	i	i	i	i	0.0098	i	0.013
COC(=O)c1[nH]c2ccccc2c1NC(=O)C(C)N1CC(C)OC(C)C1 (stereo not given)	nt	nt	nt	i	i	nt	nt	nt	nt	nt	nt	nt
O=C(CCCc1nc2ccccc2s1)NCc1ccc(F)cc1	i	i	i	i	-4	i	0.014	0.018	i	0.012	i	0.012
CCc1ccc(Nc2nnc(SCC(=O)Nc3sccc3C(N)=O)s2)cc1	i	98.1	nt	i	-4.92	i	i	i	0.0226	i	?	i
O=[N+]([O-])c1cc(S(=O)(=O)N2CCCC2)ccc1N/N=C/c1cccs1	i	i	i	nt	i	i	nt	nt	nt	nt	nt	nt
Cc1ccc(OCCOC(=O)Nc2ccccc2)cc1	i	i	i	i	i	i	nt	nt	nt	nt	nt	nt
SMILES	INS promoter inh	Lmaj promast	ROMK primary	Insulin prom up	Cl transport mod	WT yeast gro inh	KCC2 secondary	KCC2 bumet counter	KCC2 secondary2	HEK counter1	KCC2 ouabain	HEK counter2
Cc1cccc(OCc2nnc(SCC(=O)c3cccs3)n2C)c1C	nt	i	nt	i	-4.5	i	i	i	0.024	i	0.016	i
CN1CCN(CC(=O)Nc2nc(-c3ccccc3)cs2)CC1	i	i	i	i	nt	i	i	0.00874	i	i	i	i
O=C(CCNS(=O)(=O)c1cccc2nonc12)NCCc1ccc(Cl)cc1	nt	i	nt	i	-3.6	i	?	i	i	i	0.017	i
O=C(/C=C/c1ccccc1)CC(=O)c1ccccc1O	nt	i	nt	i	6.8	i	i	0.011	i	0.013	?	0.015
CC(Oc1ccc(Cl)cc1Cl)c1ccnc(N)n1 (stereo not given)	nt	i	i	i	-2.9	i	i	i	i	i	i	i
CCN1/C(=C2\OC(=S)N(C)C2=O)Sc2ccccc21	nt	i	i	i	nt	i	nt	nt	nt	nt	nt	nt
CC(Cc1cccs1)NC(=S)Nc1ccc(Cl)c(Cl)c1 (stereo not given)	i	71	nt	i	6.7	i	i	0.019	i	0.0084	0.021	?
Cc1cnccc1CN(C)Cc1cn(C)nc1-c1cccc(Cl)c1	i	i	i	i	i	i	nt	nt	nt	nt	nt	nt
CCOC(=O)CN1C(=O)Nc2ccc(Br)cc2C1c1ccccc1 (stereo not given)	i	i	nt	i	i	i	nt	nt	nt	nt	nt	nt
Cc1nc2c(-c3ccccc3)c[nH]n2c(=O)c1Cc1ccccc1	i	58.9	i	i	16.3	i	i	0.025	i	0.02	0.0296	0.0194
CCc1ccc(S(=O)(=O)NCCc2cn3cccc(C)c3n2)s1	i	i	i	i	i	i	nt	nt	nt	nt	nt	nt
CC(/C=C\C=C\c1ccccc1)=N\NC(=O)c1cncc(Br)c1	nt	i	i	nt	12.6	i	?	0.0289	i	0.0377	0.0313	0.0173
